Test [1] concerns the target human Fibroblast Growth Factor Receptor 1 (FGFR1), FGFR1 (gene 2260) (UniProt P11362). Briefly: NVS_ENZ_hFGFR1: NovaScreen (NVS) Enzymatic Assay for human Fibroblast Growth Factor Receptor 1 (FGFR1) (AID 2283159). An outline of the steps:
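Cell-free recombinant kinase with fluorescent substrate, product separated by electrophoretic mobility shift; read 1 hour after dosing, loss of signal relative to DMSO. Initial screen in duplicate at 25 uM, actives followed in concentration series.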

Test [2] deals with rat Monoamine Oxidase, MAO-A, Central (MAOAC), gene 29253. Briefly: NVS_ENZ_rMAOAC: NovaScreen (NVS) Enzymatic Assay for rat Monoamine Oxidase, MAO-A, Central (MAOAC) (AID 2283243).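 Note: potency refers to inhibition seen as signal drop below DMSO baseline.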 The procedure, abridged:
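Scintillation read-out of MAO-A activity in rat brain lysate, 1.5 h post-dosing. Primary single-concentration screen: 25 uM, duplicate; actives re-tested in concentration series. DMSO = negative control/baseline.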

Test [3] concerns the target rat Corticotropin Releasing Factor Receptor (CRF), Crhr1 (gene 58959) (UniProt P35353). Briefly: NVS_GPCR_rCRF: NovaScreen (NVS) G Protein-Coupled Receptor Assay for rat Corticotropin Releasing Factor Receptor (CRF) (AID 2283300). The procedure, abridged:
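Single-concentration (25 uM, duplicate) radioligand binding on rat cortical membrane preparations, counted by scintillation after 2 h. Activity scored as signal loss relative to DMSO negative control.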

Test [4] has as its target Norway rat Vesicular Monoamine Transporter (VMAT2), neurotransmitter transporter, Slc18a2 (gene 25549) (UniProt Q01827). Briefly: NVS_TR_rVMAT2: NovaScreen (NVS) Transporter Assay for Norway rat Vesicular Monoamine Transporter (VMAT2), neurotransmitter transporter (AID 2283376).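 Note: actives lower the bound radioligand signal below the DMSO level.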 An outline of the steps: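 Using rat forebrain membranes, specific radioligand binding to VMAT2 was measured by filtration and scintillation counting after 1 hour. Chemicals screened at 25 uM in duplicate, actives retested in concentration series, DMSO baseline.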

In test [5] the target is human Matrix Metalloproteinase-1 (MMP1), MMP1 (gene 4312) (UniProt P03956). Briefly: NVS_ENZ_hMMP1: NovaScreen (NVS) Enzymatic Assay for human Matrix Metalloproteinase-1 (MMP1) (AID 2283181). The procedure, abridged:
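Cell-free fluorescent substrate assay of human MMP1, read after 1 h. A single 25 uM duplicate screen was followed by concentration series to a maximum of 50 uM for actives meeting threshold; inhibition analysed against DMSO baseline.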

Test [6] concerns the target rat Adenylate Cyclase, Forskolin Stimulated, Adcy5 (gene 64532) (UniProt Q04400). The test is described as follows: NVS_ENZ_rACFSKBinding: NovaScreen (NVS) Enzymatic Assay for rat Adenylate Cyclase, Forskolin Stimulated (AID 2283232). The procedure, abridged:
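Chemicals were first tested at 25 uM in duplicate, then hits run as concentration series with top concentration 50 uM. Enzyme source was rat forebrain membranes; radiometric filter read-out after 1 h, referenced to DMSO.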

The nature of test [7]: ATG_M_32_XSP2: Attagene TRANS-FACTORIAL Multi-Species (XSP2) HepG2 Assay for M19 Transcription Factor (Internal Marker) (AID 2283826). The procedure, abridged:
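HepG2 cells transiently transfected with GAL4-UAS reporter units; XSP2 panel included 3 nM 6-alpha-fluorotestosterone and 1.5 nM norgestrel for androgen receptor stimulation. Reporter mRNA read 24 h post-dosing by RT-PCR/capillary electrophoresis; fitted upward versus DMSO.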

The target of test [8] is human NIMA (Never In Mitosis Gene A)-Related Kinase 2 (NEK2), NEK2 (gene 4751) (UniProt P51955). Briefly: NVS_ENZ_hNEK2: NovaScreen (NVS) Enzymatic Assay for human NIMA (Never In Mitosis Gene A)-Related Kinase 2 (NEK2) (AID 2283188). The procedure, abridged: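 Compounds were first screened in duplicate at 25 uM, with actives followed up in concentration series. Recombinant NEK2 activity, cell-free, was read 1 h after dosing by fluorescence intensity after mobility-shift separation. Signal loss was scored against DMSO.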

For test [9], the target named is human Neonicotinoid receptor (NNR), CHRNA2 (gene 1135) (UniProt Q15822). The test is described as follows: NVS_LGIC_hNNR_NBungSens: NovaScreen (NVS) Ligand-Gated Ion Channel Assay for human Neonicotinoid receptor (NNR) (AID 2283313). The procedure, abridged: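 Compounds first screened in duplicate at 25 uM, then actives re-tested in single-replicate dose series up to 50 uM. Binding measured as displacement of specific radioligand from neuroblastoma membrane receptors after 2 h, scintillation read on filters.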

Test [10] has as its target bovine Gamma-Aminobutyric Acid Type A Receptor BDZ, alpha 1 site (GABARa1), GABRA1 (gene 780973) (UniProt P08219). The test is described as follows: NVS_LGIC_bGABARa1: NovaScreen (NVS) Ligand-Gated Ion Channel Assay for bovine Gamma-Aminobutyric Acid Type A Receptor BDZ, alpha 1 site (GABARa1) (AID 2283321). The procedure, abridged:
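Bovine cortex membrane preparation, benzodiazepine site on GABA-A alpha1; specific radioligand displacement read after 0.75 h by filtration and scintillation. Screen at 25 uM, then singleton titrations up to 50 uM; DMSO baseline.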

Test [11] has as its target rat Neurotensin Receptor (NTS), Ntsr1 (gene 366274) (UniProt P20789). Briefly: NVS_GPCR_rNTS: NovaScreen (NVS) G Protein-Coupled Receptor Assay for rat Neurotensin Receptor (NTS) (AID 2283308). An outline of the steps: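 Single-point duplicates at 25 uM, then concentration series to 50 uM max for hits, measured radioligand displacement on rat forebrain membrane preparations. Bound label counted by filtration scintillation at 1 h; signal loss relative to DMSO fitted.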

Test [12] addresses human Phosphatase and Tensin Homolog (PTEN), PTEN (gene 5728) (UniProt P60484). The test is described as follows: NVS_ENZ_hPTEN: NovaScreen (NVS) Enzymatic Assay for human Phosphatase and Tensin Homolog (PTEN) (AID 2283203). An outline of the steps: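 Loss of fluorescent product signal after mobility-shift separation reports PTEN activity, recombinant human enzyme, 1 h after compound addition. Single 25 uM duplicate screen, then concentration-response on actives; DMSO baseline.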

The target of test [13] is human Tyrosine Protein Kinase Receptor Tie-2 (Tie2), TEK (gene 7010) (UniProt Q02763). Briefly: NVS_ENZ_hTie2: NovaScreen (NVS) Enzymatic Assay for human Tyrosine Protein Kinase Receptor Tie-2 (Tie2) (AID 2283225). The procedure, abridged:
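Substrate and product were separated by mobility shift and detected by fluorescence after a 1-hour reaction with recombinant Tie2. Chemicals passing a 25 uM single-point screen were titrated to a maximum of 50 uM. Results were normalized to DMSO baseline.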

Test [14] concerns the target rat Oxytocin Receptor (OXT), Oxtr (gene 25342) (UniProt P70536). Briefly: NVS_GPCR_rOXT: NovaScreen (NVS) G Protein-Coupled Receptor Assay for rat Oxytocin Receptor (OXT) (AID 2283330). An outline of the steps:
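Binding to rat uterine membrane receptor was followed by scintillation counting of filter-trapped radioligand after 1 h. A 25 uM duplicate single-point screen preceded concentration series with a top of 50 uM. Signal loss was analysed relative to DMSO.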

The target in test [15] is human Protein Tyrosine Phosphatase Receptor Type C (PTPRC), PTPRC (gene 5788) (UniProt P08575). Briefly: NVS_ENZ_hPTPRC: NovaScreen (NVS) Enzymatic Assay for human Protein Tyrosine Phosphatase Receptor Type C (PTPRC) (AID 2283212). An outline of the steps:
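Absorbance-based phosphatase activity of human PTPRC protein extracted from yeast was measured 1 h post-dosing. Compounds first tested at 25 uM in duplicate, then those passing threshold in singleton concentration series to 50 uM.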

For test [16], the target named is human Raf-1 Proto-Oncogene, serine/threonine Kinase (RAF1), RAF1 (gene 5894) (UniProt P04049). Briefly: NVS_ENZ_hRAF1: NovaScreen (NVS) Enzymatic Assay for human Raf-1 Proto-Oncogene, serine/threonine Kinase (RAF1) (AID 2283216). The procedure, abridged:
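Single-point screening at 25 uM (duplicate), followed by singleton concentration-response to 50 uM maximum for chemicals exceeding threshold. Enzyme activity from fluorescent substrate-product mobility-shift separation after 1 h, relative to DMSO.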

Test [17] deals with Voltage-dependent N-type calcium channel subunit alpha-1B (Rattus norvegicus) (UniProt Q02294). The test is described as follows: NVS_IC_rCaChN: NovaScreen (NVS) Ion Channel Assay for rat Calcium Channel, Type N (CaChN) (AID 2283317).

Records with an inconclusive call do not appear. The source made the active and inactive calls. Rule for the calls: active = hit-call score of the fitted dose curve at least 0.9, where 1 is the maximum; inconclusive = response in the unintended direction; inactive = score below 0.9.

bovine Gamma-Aminobutyric Acid Type A Receptor BDZ, alpha 1 site (GABARa1), GABRA1 (gene 780973), sequence (P08219 whole entry, looked up): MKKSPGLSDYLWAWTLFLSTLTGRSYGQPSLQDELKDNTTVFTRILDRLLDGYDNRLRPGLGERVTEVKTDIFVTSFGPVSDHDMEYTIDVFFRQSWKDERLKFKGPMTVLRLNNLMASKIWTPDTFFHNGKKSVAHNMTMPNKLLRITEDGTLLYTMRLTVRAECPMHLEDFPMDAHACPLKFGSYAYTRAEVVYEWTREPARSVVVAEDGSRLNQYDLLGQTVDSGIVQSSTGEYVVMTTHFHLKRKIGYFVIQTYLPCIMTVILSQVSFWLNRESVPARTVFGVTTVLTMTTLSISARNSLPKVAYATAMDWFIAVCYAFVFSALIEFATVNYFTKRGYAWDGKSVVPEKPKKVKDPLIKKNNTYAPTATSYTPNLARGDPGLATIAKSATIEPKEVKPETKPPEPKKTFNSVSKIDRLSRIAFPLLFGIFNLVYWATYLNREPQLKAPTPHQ
human Fibroblast Growth Factor Receptor 1 (FGFR1), FGFR1 (gene 2260), sequence (P11362 whole entry, looked up): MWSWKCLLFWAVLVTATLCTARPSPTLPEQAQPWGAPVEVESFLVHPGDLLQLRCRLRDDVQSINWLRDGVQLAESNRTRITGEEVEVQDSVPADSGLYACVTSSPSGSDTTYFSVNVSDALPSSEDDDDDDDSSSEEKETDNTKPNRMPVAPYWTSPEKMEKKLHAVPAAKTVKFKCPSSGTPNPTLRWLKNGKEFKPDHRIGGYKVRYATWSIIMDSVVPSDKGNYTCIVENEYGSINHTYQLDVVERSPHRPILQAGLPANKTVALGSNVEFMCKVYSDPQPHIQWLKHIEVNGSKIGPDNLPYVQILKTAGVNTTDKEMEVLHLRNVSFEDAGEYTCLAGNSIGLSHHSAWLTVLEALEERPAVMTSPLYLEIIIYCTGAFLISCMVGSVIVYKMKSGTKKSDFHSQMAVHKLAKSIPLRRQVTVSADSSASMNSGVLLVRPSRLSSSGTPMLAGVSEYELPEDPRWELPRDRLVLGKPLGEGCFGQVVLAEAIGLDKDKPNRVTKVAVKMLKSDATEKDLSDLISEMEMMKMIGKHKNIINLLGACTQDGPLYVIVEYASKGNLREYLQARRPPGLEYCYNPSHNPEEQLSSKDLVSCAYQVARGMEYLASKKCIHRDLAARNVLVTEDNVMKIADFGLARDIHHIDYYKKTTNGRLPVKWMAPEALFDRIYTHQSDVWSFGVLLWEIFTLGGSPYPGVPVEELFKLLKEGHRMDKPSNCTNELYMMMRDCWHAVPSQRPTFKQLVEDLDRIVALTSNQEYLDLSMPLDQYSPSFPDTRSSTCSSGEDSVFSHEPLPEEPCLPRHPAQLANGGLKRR
human NIMA (Never In Mitosis Gene A)-Related Kinase 2 (NEK2), NEK2 (gene 4751), sequence (P51955 whole entry, looked up): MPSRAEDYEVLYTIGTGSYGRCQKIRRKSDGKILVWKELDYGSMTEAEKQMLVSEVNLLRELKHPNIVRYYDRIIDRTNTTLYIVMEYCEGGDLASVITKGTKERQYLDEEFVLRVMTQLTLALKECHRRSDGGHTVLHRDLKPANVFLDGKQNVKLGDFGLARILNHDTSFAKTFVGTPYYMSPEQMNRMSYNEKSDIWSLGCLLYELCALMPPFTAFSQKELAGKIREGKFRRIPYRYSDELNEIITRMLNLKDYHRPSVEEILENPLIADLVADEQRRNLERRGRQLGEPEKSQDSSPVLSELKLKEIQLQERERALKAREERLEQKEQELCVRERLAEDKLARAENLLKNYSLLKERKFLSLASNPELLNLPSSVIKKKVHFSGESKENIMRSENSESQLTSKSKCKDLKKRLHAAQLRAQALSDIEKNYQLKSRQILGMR
human Matrix Metalloproteinase-1 (MMP1), MMP1 (gene 4312), sequence (P03956 whole entry, looked up): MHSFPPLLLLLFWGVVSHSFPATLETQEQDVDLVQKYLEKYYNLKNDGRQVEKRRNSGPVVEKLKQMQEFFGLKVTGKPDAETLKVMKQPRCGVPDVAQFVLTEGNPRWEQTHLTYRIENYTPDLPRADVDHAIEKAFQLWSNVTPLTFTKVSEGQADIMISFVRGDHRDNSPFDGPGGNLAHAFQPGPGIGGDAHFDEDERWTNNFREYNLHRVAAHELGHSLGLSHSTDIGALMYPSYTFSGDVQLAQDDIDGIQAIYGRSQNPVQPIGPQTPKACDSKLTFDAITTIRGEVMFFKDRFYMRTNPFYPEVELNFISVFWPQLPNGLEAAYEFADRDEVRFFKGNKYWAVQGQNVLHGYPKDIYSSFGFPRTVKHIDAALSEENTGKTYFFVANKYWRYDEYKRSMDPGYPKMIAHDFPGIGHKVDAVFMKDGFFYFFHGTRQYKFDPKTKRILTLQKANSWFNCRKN
rat Adenylate Cyclase, Forskolin Stimulated, Adcy5 (gene 64532), sequence (Q04400 whole entry, looked up): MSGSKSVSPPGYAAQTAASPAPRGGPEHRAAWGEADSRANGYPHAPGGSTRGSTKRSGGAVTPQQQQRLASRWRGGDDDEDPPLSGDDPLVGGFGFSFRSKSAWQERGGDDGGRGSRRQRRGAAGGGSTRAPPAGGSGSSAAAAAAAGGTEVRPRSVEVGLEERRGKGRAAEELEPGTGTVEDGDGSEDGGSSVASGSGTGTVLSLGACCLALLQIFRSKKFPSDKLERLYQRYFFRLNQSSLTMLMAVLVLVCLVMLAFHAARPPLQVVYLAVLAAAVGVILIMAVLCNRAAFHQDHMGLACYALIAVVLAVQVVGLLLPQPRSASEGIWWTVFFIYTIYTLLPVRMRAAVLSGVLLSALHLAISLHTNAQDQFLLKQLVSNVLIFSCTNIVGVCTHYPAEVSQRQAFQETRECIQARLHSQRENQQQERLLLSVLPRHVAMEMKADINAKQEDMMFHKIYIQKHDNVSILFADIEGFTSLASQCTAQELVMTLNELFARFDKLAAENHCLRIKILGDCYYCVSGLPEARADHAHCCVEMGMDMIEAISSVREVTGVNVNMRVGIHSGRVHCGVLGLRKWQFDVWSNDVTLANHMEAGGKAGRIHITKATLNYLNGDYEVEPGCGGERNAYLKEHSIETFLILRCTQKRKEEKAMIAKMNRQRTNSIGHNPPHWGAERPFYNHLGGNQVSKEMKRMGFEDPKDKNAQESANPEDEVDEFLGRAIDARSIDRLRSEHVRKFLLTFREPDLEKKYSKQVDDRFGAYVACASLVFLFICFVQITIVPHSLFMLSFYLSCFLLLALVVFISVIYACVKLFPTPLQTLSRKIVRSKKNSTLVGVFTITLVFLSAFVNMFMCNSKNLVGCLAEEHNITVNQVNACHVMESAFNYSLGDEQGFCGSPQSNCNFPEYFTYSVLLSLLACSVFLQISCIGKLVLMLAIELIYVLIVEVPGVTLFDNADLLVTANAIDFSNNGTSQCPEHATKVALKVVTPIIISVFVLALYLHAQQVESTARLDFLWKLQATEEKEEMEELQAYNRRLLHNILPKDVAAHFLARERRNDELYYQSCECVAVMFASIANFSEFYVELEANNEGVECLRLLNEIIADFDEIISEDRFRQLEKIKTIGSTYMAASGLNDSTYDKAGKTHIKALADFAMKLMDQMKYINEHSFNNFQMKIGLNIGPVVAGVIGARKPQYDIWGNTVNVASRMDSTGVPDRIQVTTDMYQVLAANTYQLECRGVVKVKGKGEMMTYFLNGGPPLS
rat Neurotensin Receptor (NTS), Ntsr1 (gene 366274), sequence (P20789 whole entry, looked up): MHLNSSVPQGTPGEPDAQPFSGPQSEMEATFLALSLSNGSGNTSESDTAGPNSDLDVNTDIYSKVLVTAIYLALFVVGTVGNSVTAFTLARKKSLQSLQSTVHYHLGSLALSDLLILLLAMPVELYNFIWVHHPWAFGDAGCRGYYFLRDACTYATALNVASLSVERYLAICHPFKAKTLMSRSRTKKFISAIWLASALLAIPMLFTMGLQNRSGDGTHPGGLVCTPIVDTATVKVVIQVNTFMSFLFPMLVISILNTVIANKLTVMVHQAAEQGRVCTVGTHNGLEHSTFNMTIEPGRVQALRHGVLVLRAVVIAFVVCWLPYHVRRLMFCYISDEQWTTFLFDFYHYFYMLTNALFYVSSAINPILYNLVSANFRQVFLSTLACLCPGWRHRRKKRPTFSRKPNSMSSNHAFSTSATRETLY
rat Corticotropin Releasing Factor Receptor (CRF), Crhr1 (gene 58959), sequence (P35353 whole entry, looked up): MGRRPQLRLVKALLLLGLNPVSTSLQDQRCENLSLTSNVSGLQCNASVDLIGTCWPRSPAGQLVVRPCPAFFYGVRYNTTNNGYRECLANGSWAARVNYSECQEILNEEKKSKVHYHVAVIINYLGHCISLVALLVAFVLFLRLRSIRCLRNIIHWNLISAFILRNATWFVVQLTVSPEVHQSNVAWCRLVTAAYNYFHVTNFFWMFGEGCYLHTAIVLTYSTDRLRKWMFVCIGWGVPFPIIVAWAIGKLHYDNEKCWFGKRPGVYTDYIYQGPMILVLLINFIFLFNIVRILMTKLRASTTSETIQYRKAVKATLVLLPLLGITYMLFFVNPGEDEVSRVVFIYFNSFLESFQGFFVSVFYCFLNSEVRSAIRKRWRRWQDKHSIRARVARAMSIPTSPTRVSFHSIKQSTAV
human Phosphatase and Tensin Homolog (PTEN), PTEN (gene 5728), sequence (P60484 whole entry, looked up): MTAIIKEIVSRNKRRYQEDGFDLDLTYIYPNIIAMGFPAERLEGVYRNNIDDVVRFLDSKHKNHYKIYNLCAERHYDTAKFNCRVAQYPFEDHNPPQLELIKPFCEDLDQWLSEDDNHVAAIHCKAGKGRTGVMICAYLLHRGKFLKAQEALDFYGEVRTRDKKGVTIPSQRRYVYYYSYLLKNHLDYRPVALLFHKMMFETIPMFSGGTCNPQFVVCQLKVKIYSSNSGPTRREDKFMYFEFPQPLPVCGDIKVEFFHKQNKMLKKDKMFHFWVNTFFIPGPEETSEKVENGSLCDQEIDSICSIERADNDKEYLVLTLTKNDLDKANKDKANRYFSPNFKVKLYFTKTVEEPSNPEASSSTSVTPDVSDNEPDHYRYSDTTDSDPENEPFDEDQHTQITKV

As usually defined, the AC50 is the concentration at which the activity in the assay is half-maximal. For `O=C(O)c1cccc(C[C@@H]2COc3ccc(OCc4nc5cc(F)ccc5s4)cc3[C@@H]2O)c1`, the call in test [1], in test [3] and in [4] was inactive. In test [2], the half-maximal activity concentration (AC50) is 21 µM (active).

For `O=P(OC(CCl)CCl)(OC(CCl)CCl)OC(CCl)CCl`, the result in [5], in test [6] and in test [7] was inactive.

`CC(=O)NC1(c2cccc(F)c2)CCN(CC[C@@]2(c3ccc(Cl)c(Cl)c3)CN(c3ccccc3)C(=O)CO2)CC1`: the compound was called inactive in test [5].

With `O=CCCCC=O`, the result in [8] was inactive.

As for `CCCCC=O`, the result in test [8] was inactive.

Take `CN(C)CCCN1c2ccccc2Sc2ccc(Cl)cc21`: the outcome in [1] and in test [10] was inactive. Moreover, the half-maximal activity concentration (AC50) in [9] was 35.7 µM (active).

Consider `COCc1nnc(-c2ccc[n+]([O-])c2)n1-c1c(Cl)c(Cl)cc2[nH]c(=O)c(=O)[nH]c12`, for which the compound was called inactive in [1] and in test [10].

Consider `Cc1cn([C@H]2C[C@H](N=[N+]=[N-])[C@@H](CO)O2)c(=O)[nH]c1=O`, for which the compound was called inactive in [1] and in test [11].

Take `CCC(C)C(=O)OC` (configuration not stated): the outcome in test [12] was inactive.

For the compound `CN(CCOc1ccc(CC2SC(=O)NC2=O)cc1)c1ccccn1` (configuration not stated), the AC50 in test [2] was 12.9 µM (active).

For the compound `Cc1ccc(N)c([N+](=O)[O-])c1`, the AC50 in [2] was 8.62 µM (active).

In the case of `COc1nc(C)nc(NC(=O)NS(=O)(=O)c2ccccc2OCCCl)n1`, the result in [10] was inactive.

In the case of `CCCN(CCC)c1c([N+](=O)[O-])cc(C(F)(F)F)c(N)c1[N+](=O)[O-]`, the compound was classed as inactive in test [13] and in test [14].

Regarding `Cc1occc(=O)c1O`, in [6], the outcome was inactive.

Turning to `C[C@@H]1C[C@H]2[C@@H]3CCC4=CC(=O)C=C[C@]4(C)[C@@]3(F)[C@@H](O)C[C@]2(C)[C@@]1(O)C(=O)COP(=O)(O)O`, in test [15], the AC50 is 15.3 µM (active). Besides, the outcome in test [16] and in [17] was inactive.

Values taken from PubChem BioAssay (EPA / NIEHS).
